Source: PubChem BioAssay (EPA / NIEHS)
Where a structure was tested more than once in an assay, its records may differ in their call. The source made the active and inactive calls. How the source made its calls: active means hit-call score of the fitted dose curve at least 0.9, where 1 is the maximum; inactive means score below 0.9.

Key:
[1] = APR_HepG2_CellCycleArrest_24hr: Apredica 24-hour HepG2 Assay for Cell Cycle Arrest (AID 2282905); conditions: imaging, actives raise or lower the signal;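 further: cell cycle arrest scored as ratio of 2N to 4N nuclear DNA content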
How it was run: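 Compounds at 0.39–200 uM (0.5% DMSO) for 24 h, then fixed and Hoechst 33342 stained. Cell-cycle analysis of nuclear DNA content by high-content imaging, fitted bidirectionally versus DMSO.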

[2] = APR_HepG2_NuclearSize_24hr: Apredica 24-hour HepG2 Assay for Nuclear Size (AID 2282907); conditions: high-content imaging, actives raise or lower the signal
How it was run: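 HepG2 cells exposed 24 h to compounds at 0.39–200 uM (0.5% DMSO), fixed, Hoechst 33342 stained and imaged at 20x; nuclear diameter measured by automated image analysis, fitted bidirectionally against DMSO controls.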

[3] = APR_HepG2_CellLoss_24hr: Apredica 24-hour HepG2 Assay for Cell Loss (AID 2282908); conditions: high-content imaging;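 on AC50: fit in both directions so a hit may be cell loss or gain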
How it was run: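 HepG2 cells exposed 24 hr to 0.39–200 uM compound in duplicate at 0.5% v/v final DMSO. Cells fixed in 3.7% formaldehyde and Hoechst 33342-stained. Cell number came from nuclear imaging at 20x. Bidirectional fit versus DMSO.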

[4] = APR_HepG2_MicrotubuleCSK_24hr: Apredica 24-hour HepG2 Assay for Microtubule CSK Stabilty (AID 2282909); conditions: HepG2 microtubule cytoskeleton imaging, actives raise or lower the signal
How it was run: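 HepG2 cells were treated 24 hr with compound at 0.39–200 uM in duplicate (0.5% DMSO final), then fixed and permeabilized. Alpha-tubulin immunofluorescence was imaged by high-content microscopy, with bidirectional fitting against DMSO and taxol as positive control.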

[5] = APR_HepG2_MitoticArrest_24hr: Apredica 24-hour HepG2 Assay for Mitotic Arrest (AID 2282910); conditions: high-content imaging, actives raise or lower the signal
How it was run: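 HepG2 cells, 24 h exposure at 0.39-200 uM (10 concentrations, duplicate, 0.5% DMSO). Fixed, stained for phospho-histone H3 with Hoechst; imaged by high-content microscopy, bidirectional fit versus DMSO.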

[6] = APR_HepG2_MitoMembPot_24hr: Apredica 24-hour HepG2 Assay for Mitochondrial Membrane Potential (AID 2282911); conditions: imaging, actives raise or lower the signal
How it was run: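 Human hepatoma HepG2 cultures received ten compound concentrations up to 200 uM for 24 hr. Membrane-potential dye signal, captured by automated fluorescence microscopy, was scored for gain or loss against DMSO controls.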

[7] = APR_HepG2_MitoMass_24hr: Apredica 24-hour HepG2 Assay for Mitochondrial Mass (AID 2282912); conditions: high-content imaging, actives raise or lower the signal
How it was run: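 HepG2 cells exposed 24 hr to 0.39–200 uM compound, 0.5% v/v DMSO, in duplicate. Stained before fixation with 250 nM MitoTracker Red CMXRos for 30 min, then imaged at 20x with Hoechst nuclei. Fitted in both directions against DMSO.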

[8] = APR_HepG2_p53Act_24hr: Apredica 24-hour HepG2 Assay for p53 Activation (AID 2282913); conditions: high-content imaging, actives raise or lower the signal;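 further: p53 protein immunofluorescence averaged per cell in HepG2 with Hoechst nuclei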
How it was run: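 Automated fluorescence imaging quantifies p53 immunostaining in HepG2 cells after a 24 hr exposure (0.39–200 uM, duplicate, 0.5% DMSO). Nuclei are located by Hoechst 33342 staining.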

[9] = APR_HepG2_CellCycleArrest_72hr: Apredica 72-hour HepG2 Assay for Cell Cycle Arrest (AID 2282914); conditions: high-content imaging, actives raise or lower the signal
How it was run: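 Cell cycle arrest in HepG2 was scored from nuclear DNA content after 72 hr compound treatment (0.39–200 uM). Activity, either gain or loss, was fitted against the DMSO baseline.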

[10] = APR_HepG2_CellLoss_72hr: Apredica 72-hour HepG2 Assay for Cell Loss (AID 2282915); conditions: high-content imaging
How it was run: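 HepG2 cells exposed 72 h to compound at 0.39–200 uM (10 concentrations, duplicate) in 0.5% DMSO. Fixed with 3.7% formaldehyde and Hoechst 33342-stained. Imaged at 20x; nuclear count gives cell number, fitted bidirectionally versus DMSO.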

[11] = APR_HepG2_P-H2AX_72hr: Apredica 72-hour HepG2 Assay for H2AX Phosphorylation (AID 2282916); conditions: imaging, actives raise or lower the signal;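 further: phospho-histone H2A.x immunostain intensity per cell marking DNA damage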
How it was run: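 HepG2 cells treated 72 h at 0.39–200 uM, 0.5% DMSO final, duplicates. Formaldehyde-fixed, Triton-permeabilised, immunostained for phospho-H2A.x with Hoechst; fluorescence imaged at 20x, bidirectional fit versus DMSO.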

[12] = APR_HepG2_MitoticArrest_72hr: Apredica 72-hour HepG2 Assay for Mitotic Arrest (AID 2282918); conditions: high-content imaging, actives raise or lower the signal
How it was run: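 Mitotic arrest in HepG2 is scored from phospho-histone H3 staining after 72 hr dosing across 0.39–200 uM, with DMSO at 0.5% v/v. Nuclei are identified by Hoechst 33342 and fluorescence intensity is quantified per cell.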

[13] = APR_HepG2_MicrotubuleCSK_72hr: Apredica 72-hour HepG2 Assay for Microtubule CSK Stabilty (AID 2282919); conditions: HepG2 microtubule cytoskeleton, high-content imaging, actives raise or lower the signal
How it was run: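 HepG2 cells were exposed 72 hr to compound at 0.39–200 uM in duplicate (0.5% DMSO final), then fixed and permeabilized. Alpha-tubulin immunofluorescence was imaged by high-content microscopy, with bidirectional fitting against DMSO and taxol as positive control.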

[14] = APR_HepG2_P-H2AX_24hr: Apredica 24-hour HepG2 Assay for H2AX Phosphorylation (AID 2282920); conditions: high-content imaging, actives raise or lower the signal
How it was run: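 Signal comes from a FITC-labeled secondary detecting phospho-histone H2A.x in fixed HepG2 cells, quantified by automated imaging at 20x. Dosing ran 24 hr across 0.39–200 uM with 0.5% v/v DMSO.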

[15] = APR_HepG2_StressKinase_72hr: Apredica 72-hour HepG2 Assay for Stress Kinase (AID 2282921); conditions: HepG2 stress kinase (phospho-c-Jun) imaging, actives raise or lower the signal
How it was run: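 HepG2 cells treated 72 hr with 0.39–200 uM compound, 0.5% v/v DMSO, duplicate wells. After formaldehyde fixation and Triton permeabilization, stained with anti-phospho-c-Jun (1:500) and Cy3 secondary, imaged at 20x. Fitted in both directions against DMSO.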

[16] = APR_HepG2_StressKinase_24hr: Apredica 24-hour HepG2 Assay for Stress Kinase (AID 2282922); conditions: HepG2 stress kinase (phospho-c-Jun) imaging, actives raise or lower the signal
How it was run: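 HepG2 cells exposed 24 h to 0.39–200 uM compound in duplicate (0.5% v/v DMSO final). Cells fixed in 3.7% formaldehyde, permeabilized and immunostained for phospho-c-Jun; read by high-content fluorescence imaging, fitted bidirectionally against DMSO.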

[17] = APR_HepG2_p53Act_72hr: Apredica 72-hour HepG2 Assay for p53 Activation (AID 2282923); conditions: high-content imaging, actives raise or lower the signal;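 further: average cellular p53 protein immunofluorescence intensity in HepG2 cells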
How it was run: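 HepG2 cells exposed 72 h to 0.39–200 uM in 0.5% DMSO, duplicates. Fixed, permeabilized cells immunostained for p53 (Cy5) with Hoechst; imaged at 20x, fluorescence analyzed bidirectionally against DMSO.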

[18] = APR_HepG2_MitoMass_72hr: Apredica 72-hour HepG2 Assay for Mitochondrial Mass (AID 2282924); conditions: high-content imaging, actives raise or lower the signal;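 further: MitoTracker Red CMXRos stain intensity per cell imaged as mitochondrial mass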
How it was run: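 HepG2 cells dosed 72 hr at 0.39–200 uM (0.5% DMSO), in duplicate. MitoTracker Red CMXRos 250 nM loaded 30 min before formaldehyde fixation; high-content fluorescence imaging, bidirectional fit versus DMSO.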

[19] = APR_HepG2_MitoMembPot_72hr: Apredica 72-hour HepG2 Assay for Mitochondrial Membrane Potential (AID 2282917); conditions: imaging, actives raise or lower the signal
How it was run: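 HepG2 cells dosed 72 hr with compound at 0.39–200 uM in duplicate, 0.5% v/v DMSO final. Mitochondria stained with 250 nM MitoTracker Red CMXRos for 30 min before formaldehyde fixation, imaged by high-content fluorescence; bidirectional fit versus DMSO.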

Measured: AC50

O=C(O)COc1ccc(Cl)cc1Cl
inactive: [1] | [2] | [3] | [4] | [5] | [6] | [7] | [8] | [9] | [10] | [11] | [12] | [13] | [14] | [15] | [16] | [17] | [18]

CC1(c2ccc(Oc3ccccc3)cc2)OC(=O)N(Nc2ccccc2)C1=O (configuration not stated)
inactive: [1] | [2] | [7] | [9] | [11] | [19] | [12] | [13] | [15] | [16] | [18]
active: [3] 120 µM | [4] 88.5 µM | [6] 6.77 µM | [10] 32.6 µM | [14] 93.2 µM | [17] 121 µM

CC(C)N(C(=O)COc1nnc(C(F)(F)F)s1)c1ccc(F)cc1
inactive: [1] | [2] | [6] | [7] | [9] | [11] | [13] | [14] | [16] | [17] | [18]
active: [3] 115 µM | [4] 99.5 µM | [10] 37.6 µM | [12] 169 µM | [15] 113 µM

ClC1C(Cl)C(Cl)C(Cl)C(Cl)C1Cl (configuration not stated)
inactive: [1] | [2] | [3] | [4] | [6] | [7] | [9] | [10] | [11] | [19] | [12] | [13] | [14] | [15] | [16] | [17] | [18]
active: [9] 141 µM | [10] 57.2 µM

O=C(Nc1ccccc1)Nc1cnns1
inactive: [1] | [2] | [3] | [6] | [7] | [9] | [14] | [15] | [16] | [17] | [18]
active: [4] 68.9 µM | [10] 90.8 µM | [11] 93.6 µM | [12] 91.6 µM | [13] 78 µM

CCOCN(C(=O)CCl)c1c(C)cccc1CC
inactive: [11] | [19] | [15] | [16] | [17] | [18]
active: [1] 30.6 µM | [2] 33.4 µM | [3] 30.5 µM | [4] 99.6 µM | [6] 50.7 µM | [7] 65.1 µM | [9] 29.4 µM | [10] 9.99 µM | [12] 93 µM | [13] 13.9 µM | [14] 30.9 µM

CCCN(CCC)c1c([N+](=O)[O-])cc(C(F)(F)F)cc1[N+](=O)[O-]
inactive: [1] | [2] | [3] | [4] | [7] | [9] | [11] | [12] | [13] | [14] | [15] | [16] | [18]
active: [6] 118 µM | [10] 109 µM

OCCOc1ccccc1
inactive: [1] | [2] | [3] | [4] | [6] | [7] | [9] | [10] | [11] | [12] | [13] | [14] | [15] | [16] | [17] | [18]

CNC(=O)Oc1cccc(N=CN(C)C)c1
active: [3] 78.6 µM | [9] 64.1 µM | [10] 96.5 µM | [11] 107 µM | [14] 106 µM
inactive: [1] | [2] | [4] | [6] | [7] | [12] | [13] | [15] | [16] | [17] | [18]

COc1cc(OC)nc(NC(=O)NS(=O)(=O)c2cc(NC=O)ccc2C(=O)N(C)C)n1
inactive: [1] | [2] | [3] | [4] | [6] | [7] | [9] | [10] | [11] | [12] | [13] | [14] | [15] | [16] | [17] | [18]

CCc1ccc(C(=O)NN(C(=O)c2cc(C)cc(C)c2)C(C)(C)C)cc1
active: [10] 43.6 µM | [13] 51.7 µM
inactive: [1] | [2] | [3] | [4] | [6] | [7] | [9] | [11] | [12] | [14] | [15] | [16] | [17] | [18]

CN1CSC(=S)N(C)C1
active: [3] 16.8 µM | [9] 6.04 µM | [10] 21.9 µM | [11] 4.12 µM | [13] 66.4 µM | [14] 21.8 µM | [16] 26.3 µM | [18] 57.2 µM
inactive: [1] | [2] | [4] | [6] | [7] | [8] | [12] | [15] | [17]

N#Cc1c(Cl)c(Cl)c(Cl)c(C#N)c1Cl
active: [10] 0.452 µM | [14] 0.322 µM
inactive: [1] | [2] | [3] | [4] | [6] | [7] | [9] | [11] | [19] | [12] | [13] | [15] | [16] | [17] | [18]

CNC(=O)CSP(=S)(OC)OC
inactive: [1] | [2] | [3] | [4] | [6] | [7] | [9] | [10] | [11] | [19] | [12] | [13] | [14] | [15] | [16] | [18]
